Compound activity as filed in PubChem BioAssay.
Compounds with a hit are over-represented: about 19% of the library has one in this group of screens.
HT1080NT lethal – kills 2HG-producing HT-1080-NT fibrosarcoma cells; AID 686970; hit rate 1.6% among 360,000; HT-1080-NT fibrosarcoma viability, CellTiter-Glo ATP luminescence, 48 h; Potency, µM (doses to about 46.1 µM), inactives show at the highest dose activity, negative = less viability, actives largely listed as cytotoxic;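 also: NT is the 2HG producing partner of a matched IDH1 knockdown line; potency is read from the fitted curve at half-maximal effect; 0% = DMSO-treated cells and -100% = media-only wells without cells; nearly all actives have a fitted effect of over 55% in size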
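Read-out is CellTiter-Glo luminescence after 10 minutes at room temperature, following 48 hours' compound treatment of HT-1080-NT cells (750 cells/well, RPMI, 5% FBS, 37 degrees C).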
IL1B secr inh – inflammasome signaling inhibition, IL-1 beta readout; THP-1 LPS/ATP IL-1B secretion, AlphaLISA, 16 h; hits give low values; activity change, % at 57.5 µM; hit rate 4.7% among 360,000; AID 743279; in the data active = activity change below about -50%; inconclusive = mostly about -30% to -49%
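THP-1 cells pretreated 1 hr with compounds (up to 57.5 uM final), then stimulated with LPS (250 ng/mL final) plus ATP (1.25 mM final); secreted IL-1B measured by AlphaLISA after 16 hr, decreased signal indicating inhibition.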
HT1080 IDH1KD tx – kills HT-1080 cells with IDH1 knockdown | HT-1080 IDH1 knockdown viability, ATP luminescence, 48 h | Potency, µM (titrated, usually from 46.1 µM), for inactives: at the top dose activity, negative = toxicity, actives largely listed as cytotoxic | hit rate 2% among 360,000;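 also: potency is read from the fitted curve at half-maximal effect; 0% = DMSO wells and -100% = cell-free medium wells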
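CellTiter-Glo luminescence after 48 h compound exposure at 37 degrees C of IDH1-knockdown HT-1080 cells in 5% FBS RPMI. %Activity scaled between DMSO wells and cell-free media wells, with curves fitted and assigned curve classes.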
DT40 TDP1 no CPT – qHTS for Inhibitors of human tyrosyl-DNA phosphodiesterase 1 (TDP1): qHTS in cells in absence of CPT; DT40 Tdp1-/- hTDP1 cells, no CPT, ATP luminescence, 48 h; Potency, µM (series often up to 46.2 µM), for inactives: top-dose activity change, negative = growth inhibition, most hits filed as inhibitors; hit rate 15% among 420,000; AID 686978, 2013; also: potency is read from the fitted curve at half-maximal effect; nearly all actives have a fitted effect of over 55% in size
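Stably hTDP1-transfected Tdp1-null chicken DT40 cells were treated with library compounds minus camptothecin and grown for at least 48 hr at 37 °C, after which cellular ATP was quantified by luminescence.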
DT40 TDP1 CPT – DT40-hTDP1 cell growth loss with CPT; Potency, µM (doses to about 46.2 µM), for inactives: at the highest dose activity change, negative = growth inhibition, actives largely listed as inhibitors; chicken DT40 Tdp1-/-;hTDP1 cells + 20 nM CPT, ATP luminescence, 48 h; AID 686979; hit rate 12% among 420,000; also: potency is read from the fitted curve at half-maximal effect; nearly all actives have a fitted effect of over 55% in size
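Cell growth measured by CellTiter-Glo luminescence after a minimum 48 h, 37 C compound exposure with 20 nM CPT in Tdp1-knockout DT40 cells stably expressing hTDP1, seeded 400/well; qHTS titration format.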
uPA surface inh – inhibitors of cell surface uPA generation. cell surface uPA generation assay, qHTS. Potency, µM (doses to about 38.3 µM), for inactives: at the top dose activity change, negative = inhibition, most hits filed as inhibitors. hit rate 0.31% among 330,000. AID 540303; active = well fitted inhibition curve with a large enough effect; inconclusive = small, poorly fitted or top-dose-only effect; inactive = no such curve, though single readings can be large or run the other way; tested in mouse RAW 264.7 cells; also: potency is read from the fitted curve at half-maximal effect; nearly all actives have a fitted effect of over 55% in size
* hit, by the source's call; ? = inconclusive; . = not tested or not shown; [ ] = remark or other dose. Unless noted, calls follow the shape of the dose curve; as a rule, active = well fitted curve in the direction sought with a large enough effect; inconclusive = small, poorly fitted or top-dose-only effect, or another doubt; inactive = no such curve, though single readings can be large; an effect the other way counts as inactive or inconclusive. Unless noted, % is scaled to controls: 0 for no effect and ±100 for the full control effect.

SMILES | HT1080NT lethal | IL1B secr inh | HT1080 IDH1KD tx | DT40 TDP1 no CPT | DT40 TDP1 CPT | uPA surface inh
COc1ccc(CCNS(=O)(=O)c2ccc(N3CCCCS3(=O)=O)cc2)cc1 | . | . | . | 20.6µM* | 23.1µM* | .
CC1CCCCN1S(=O)(=O)c1ccc(S(=O)(=O)N2CCN(C)CC2)cc1 (stereo not drawn) | 5.2% | 11.1 | 20.9% | -6.6% | -0.8% | -4.6%
Cc1ccc(NS(=O)(=O)c2ccccc2Cl)c2c1CC(C)(C)O2 | -8.7% | 3.2 | 1.0% | 14.1µM* | 20µM* | 3.4%
CC1(C(=O)NS(=O)(=O)C2CC2)CCCN(C(=O)Cc2ccc(F)cc2)C1 (stereo not drawn) | 28.4% | 21.3 | 6.1% | ? | ? | .
COc1ccc2nc(Cl)c(C=O)c(N3CCOCC3)c2c1 | -0.4% | 5.1 | -8.0% | 14.6µM* | ? | .
CC(=O)c1cc(F)c(N2CCN(c3ccc([N+](=O)[O-])cc3F)CC2)cc1C | 3.5% | 6.5 | -4.9% | -26.1% | ? | .
CCOC(=O)C1CCCN(C(=O)C2(c3ccc(Cl)cc3)CCCC2)CC1 (stereo not drawn) | -27.3% | 16.5 | -15.4% | ? | ? | .
COc1cc2nc(N3CCN(C)CC3)nc(NC3CC3)c2cc1OC | -8.9% | . | -11.7% | 10µM* | 11.2µM* | .
CCc1nc(SCC(=O)Nc2nc3c(s2)CCCC3)c2ccccc2n1 | -22.9% | -85.7* | -9.1% | 13µM* | 18.4µM* | -7.1%
Cc1ccsc1/C=N/Nc1ncnc2nc[nH]c12 | -19.7% | 80.9 | -7.3% | ? | -10.8% | -27.8%
CCC(C)NCCOCCOc1ccc(Cl)c2ccccc12 (stereo not drawn) | 16.4µM* | -103.7* | 20.6µM* | 18.4µM* | 9.2µM* | -2.0%
Cn1c(=O)oc2cc(S(=O)(=O)NCCC(=O)Nc3ccc(F)cc3F)ccc21 | . | . | . | -13.6% | -6.6% | .
Cc1cc(=O)c(C(=O)N(C)CCc2ccccn2)c2n1-c1ccccc1SC(c1ccsc1)C2 (stereo not drawn) | . | . | . | 3.1% | -6.5%[9.04 µM] | .
Cc1ccc(Cl)cc1-n1ncc2c(N3CCN(Cc4ccccc4)CC3)ncnc21 | . | . | . | 2.31µM* | 2.59µM* | .
CCOc1ccc(NC(=O)CSc2cn(CC(=O)N3CCOCC3)c3ccccc23)cc1 | . | . | . | -28.8% | ? | .
O=C(CSc1ncn(-c2ccccc2)n1)c1cccs1 | 12.5% | -52.5* | 14.9% | -14.9% | ? | -0.2%
Cc1ccc(S(=O)(=O)NC(=O)C2(C)CCN2C(=O)Cc2cccs2)cc1 (stereo not drawn) | -2.9% | -0.6 | 12.5% | 4.2% | 0.4% | .
COc1ccc2c(c1)sc1nc(=O)ccn12 | -3.4% | -7.9 | 19.0% | -26.9% | 9.4% | -0.1%
CCCCc1cc(=O)oc2c(CN(C)C)c(O)ccc12 | -10.3% | -2.3 | -11.0% | -20.3% | -8.2% | 3.6%
O=C(c1ccccc1)N1CCN(Cc2c[nH]c3ccccc23)CC1 | 3.0% | -83.4* | -0.6% | ? | ? | -4.6%
Cc1ccsc1CN(C(=O)c1oc2ccccc2c1C)C1CCS(=O)(=O)C1 (stereo not drawn) | . | . | . | 5.17µM* | 8.2µM* | .
C[C@@H]1CN(S(=O)C(C)(C)C)[C@H](CCO)/C1=C\CCO (stereo partly drawn) | 13.7% | 1.7 | 5.5% | -0.3% | 0.6% | 9.9%
CSc1nc(N)nc(SCC(=O)Nc2ccc(Cl)cc2)c1C#N | ? | -77.7* | ? | 20.6µM* | ? | .
O=[N+]([O-])c1nn(-c2ccccc2)n(O)c1=NCc1ccc2c(c1)OCO2 | -0.4% | -5.2 | -7.7%[9.24 µM] | ? | ? | 2.9%
COc1ccc(S(=O)(=O)Nc2cccc3c2O[C@H](CN(C)Cc2ccc(-c4ccccc4)cc2)[C@@H](C)CN([C@H](C)CO)C3=O)cc1 | -17.0% | ? | -13.7% | ? | ? | ?
SMILES | HT1080NT lethal | IL1B secr inh | HT1080 IDH1KD tx | DT40 TDP1 no CPT | DT40 TDP1 CPT | uPA surface inh
CCOc1ccc2nc(NC(=O)Nc3ccccc3)sc2c1 | -3.0% | -5.7 | -21.8% | ? | ? | 3.8%
COc1ccc(C(=O)Nc2ccc3oc(-c4ccc5ccccc5c4)nc3c2)cc1Br | . | . | . | 18.4µM* | 18.4µM* | .
Cc1[nH]c2ccccc2c1/C=N/NC(=O)c1cc(-c2cccs2)[nH]n1 | -10.2% | ? | 0.8% | 20.6µM* | ? | 11.5%
Cc1ccc(-c2onc(C)c2C)cc1S(=O)(=O)NCc1ccco1 | . | . | . | ? | 23.1µM* | .
CCCCCCCCCCCCCCCCCCN(CCCCCCCCCCCCCCCCCC)c1ccc(/C=C/c2ccc(C=O)cc2)cc1 | . | . | . | 5.8% | -8.7% | .
O=C(c1cn(-c2ccccc2)nc1-c1cccc(Br)c1)N1CCOCC1 | -1.5% | ? | -2.5% | ? | -21.3% | 4.9%
COc1ccc(-c2nc3ccc(Cl)cn3c2Cc2ccccc2C(F)(F)F)cc1OC | ? | ? | -28.3% | 16.4µM* | 18.4µM* | .
COC(=O)c1c(C)sc(-c2c(-c3ccc(F)cc3)[nH]c3[nH]c(=O)[nH]c(=O)c23)c1O | . | . | . | -11.7% | -0.8% | .
COc1ccc2ccccc2c1CNCc1ccc(C)cc1 | ? | -91.7* | ? | ? | ? | -9.0%
Cc1cc(N2CCN(C)CC2)nc2ccc(NC(=S)NCCC(C)C)cc12 | ? | -6.0 | -16.9% | 14.6µM* | 23.1µM* | -3.4%
Cn1c(SCC#N)nc2ccccc2c1=O | -1.7% | -27.9 | 0.5% | -21.9% | 18.9% | -4.2%
CCCn1c(/C=N/Nc2nc3ccccc3[nH]2)nc2ccccc21 | ? | -52.0* | ? | ? | ? | 0.6%
CC1N=C(SCC(=O)c2ccc(F)cc2)N2C(C)N=C(SCC(=O)c3ccc(F)cc3)N12 (stereo not drawn) | -3.5% | 27.7 | 2.3% | 4.11µM* | 4.11µM* | .
Cc1ccc(C(NC(=O)NCCCN2CCOCC2)=C(Cl)Cl)cc1F | -20.7% | -51.2* | -0.7% | 12.6µM* | 11.2µM* | -9.1%
NS(=O)(=O)c1ccc(CCNC(=O)CN2CCC(Cc3ccccc3)CC2)cc1 | -13.3% | -10.7 | ? | 16.4µM* | ? | -1.8%
Cc1ccc(N(Cc2ccccc2)C(=O)c2ccc(C)c(S(=O)(=O)N3CCOCC3)c2)cc1 | -16.4% | 5.4 | -23.6% | ? | ? | -24.0%
CN(C)Cc1ccccc1-c1cc(NCc2ccccc2)ncn1 | . | . | . | 6.1% | -7.1% | .
C/C(=N\NC(=O)c1nn(C)c(C)c1Br)c1ccc(NC(=O)c2ccoc2C)cc1 | 12.4% | -10.6 | -1.2% | -25.9% | -18.2% | 2.5%
